Values joined by “and” are separate entries in the source; they are usually repeats but may differ in a detail not shown here. Equal entries are not always repeated. Some structures have more than one record in an assay (separate samples or runs), and their calls can disagree. Active and inactive are the calls of the source. How the source made its calls: active means hit-call score of the fitted dose curve at least 0.9, where 1 is the maximum; inactive means score below 0.9.
assay: ATG_CRE_CIS: Attagene CIS-FACTORIAL HepG2 Assay for human cAMP Responsive Element (CRE) binding protein 3 (AID 2282926); settings: HepG2 CRE cis-reporter, Attagene multiplexed mRNA; actives raise or lower the signal
Procedure: ATG_CIS is a cell-based, multiplexed-readout assay that uses HepG2, a human liver cell line, with measurements taken at 24 hours after chemical dosing in a 24-well plate.ATG_CRE_CIS is one of 52 assay component(s) measured or calculated from the ATG_CIS assay. It is designed to make measurements of mRNA induction, a form of inducible reporter, as detected with fluorescence intensity signals by Reverse transcription polymerase chain reaction (RT-PCR) and Capillary electrophoresis technology.Data from the assay component ATG_CRE_CIS was analyzed into 1 assay endpoint. This assay endpoint, ATG_CRE_CIS, was analyzed with bidirectional fitting relative to DMSO as the negative control and baseline of activity. Using a type of inducible reporter, measures of mRNA for gain or loss-of-signal activity can be used to understand the reporter gene at the transcription factor-level as they relate to the gene CREB3. Furthermore, this assay endpoint can be referred to as a primary readout, because this assay has produced multiple assay endpoints where this one serves a reporter gene function. To generalize the intended target to other relatable targets, this assay endpoint is annotated to the dna binding intended target family, where the subfamily is basic leucine zipper.
Human liver HepG2 cells are transiently transfected with multiple reporter transcription units (MRTUs) in 6-well plates using FuGene 6 reagent (Roche; 3 ml FuGene/1 mg DNA). The MRTU constructs are regulated by a cis-regulating element (promoter). […] A major difference between the CIS and TRANS system is that in CIS activities of endogenous TFs are measured, whereas the TRANS assay evaluates changes in activities of exogenous, chimeric NR-Gal4 proteins. […] At the end of 24 hour incubation, total RNA was isolated using TriZol reagent (Invitrogen). The isolated RNA is then reverse-transcribed using oligo(dT) primer and Mo-MLV reverse transcriptase (Invitrogen) with DNAse I (Ambion) treatment for 30 min. The one-tenth of the produced cDNA was amplified by PCR using Taq DNA polymerase (Invitrogen) and two reporter sequence-specific primers. The PCR products were fluorescently labeled by primer extension with 6-arboxyfluorescein (6-FAM) 5'-labeled reporter sequence-specific primer (2 min at 95 C, 20 s at 68 C and 10 min at 72 C) and these products were digested with 5U of HpaI (New England Biolabs) for 2h at 37 C. The fragments were purified using Qiaquick PCR columns (Qiagen), analyzed on an ABI 3130xL genetic analyzer (Applied Biosystems) with peak positions identified by using a set of X-rhodamine (ROX)-labeled MapMarker1000 molecular weight standards (BioVentures). The raw capillary electrophoresis data was processed using Attagraph software (Attagene).

| SMILES | outcome | AC50 |
| --- | --- | --- |
| C1CCCNCC1 | inactive |  |
| CCOC(=O)CC1(C)OCC(C)O1 (stereo not given) | inactive |  |
| O=C1OC2(c3ccc(O)cc3Oc3cc(O)ccc32)c2ccccc21 | inactive |  |
| CC/C=C\C#N | inactive |  |
| CC(O)CN (stereo not given) | inactive |  |
| O=S1(=O)CC(Cl)(Cl)C(Cl)(Cl)C1 | inactive |  |
| NS(=O)(=O)c1cc(C(=O)O)c(NCc2ccco2)cc1Cl | inactive |  |
| c1coc(CNc2ncnc3nc[nH]c23)c1 | inactive |  |
| CC1=CCC(C(C)(C)O)CC1 (stereo not given) | inactive |  |
| CCCCCC1C(=O)CCC1CC(=O)OC (stereo not given) | inactive |  |
| CC1=CC[C@@H]2C[C@H]1C2(C)C | inactive |  |
| C[N+](C)(C)CCO | inactive |  |
| CC(=O)Nc1cc(S(=O)(=O)O)cc2cc(S(=O)(=O)O)c(N=Nc3ccccc3)c(O)c12 | inactive |  |
| CCCCCCCCSCc1cc(C)c(O)c(CSCCCCCCCC)c1 | inactive |  |
| O=C(c1ccc(OCCN2CCCCC2)cc1)c1c(-c2ccc(O)cc2)sc2cc(O)ccc12 | inactive | 11.1 µM (active) and 14.7 µM (active) |
| CCCC(O)C(CC)CO (stereo not given) | inactive |  |
| CCCCCCCCCCOC(=O)c1ccccc1C(=O)OCCCCCCCC | inactive |  |
| CCC(C)(C)C1CCC(OC)CC1 (stereo not given) | inactive |  |
| CCCCCCC(O)CCOC(C)=O (stereo not given) | inactive |  |
| CN(C)c1ccc(C=O)cc1 | inactive |  |

| SMILES | outcome | AC50 |
| --- | --- | --- |
| O=c1cc(-c2ccc(O)cc2)oc2cc(O)cc(O)c12 |  | 26 µM (active) |
| ClCCOCCOCCCl | inactive |  |
| CCCC1CCOC(C)S1 (stereo not given) | inactive |  |
| CC(C)Cc1ccc(C(C)C(=O)O)cc1 (stereo not given) | inactive |  |
| Nc1cc([N+](=O)[O-])ccc1C(=O)O | inactive |  |
| CCNC(=S)NCC | inactive |  |
| Cc1cc(O)c(C)c(C)c1O | inactive |  |
| CCOc1ccc(NC(C)=O)cc1 | inactive |  |
| CC(C)N(c1ccccc1)C(C)C | inactive |  |
| CCn1cc(C(=O)O)c(=O)c2ccc(C)nc21 | inactive |  |
| OCCCO | inactive |  |
| CC1(C)CC(=O)CC(C)(C)N1 | inactive |  |
| CCCCCCCCCCCCS | inactive |  |
| COC(=O)C(C)Oc1ccc(Oc2ncc(C(F)(F)F)cc2Cl)cc1 (stereo not given) | inactive |  |
| CCCCCCCCCO | inactive |  |
| CCCOC(=O)CC | inactive |  |
| O=C(OCc1ccccc1)c1ccccc1O | inactive |  |
| CC(C)(O)C(=O)c1ccc(OCCO)cc1 | inactive |  |
| CC(=O)OC(C)(C)C | inactive |  |

Source: PubChem BioAssay (EPA / NIEHS)
